Measured values taken from the supplement of paper PMC6555819.

What was measured:
Test in all cases: PBM binding z-score (relative to random genomic background probes); higher = stronger binding; sequences stand for … in GC…GCGATTGACAGCGTAGAATGAAGG
[1] = system: FXR:RXRa (NR concentration 270 nM, RXRa partner concentration 90 nM)
Outline: (§1)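 The probes on custom Agilent 4×180K protein-binding microarrays were double-stranded, with 34-nt variable regions bearing direct-repeat seeds, single-nucleotide variants, half-site ablations and random human genomic background sequences. Incubation lasted 1 h with ligand-free nuclear receptor dimers in PBS pH 7.4, 2% milk, 0.02% Triton X-100, 1 mM DTT, 0.2 mg/mL BSA and 0.4 mg/ml salmon testes DNA. Antibodies against each partner (one per run) detected bound dimers, and fluorescence scans were regression-normalized. Binding z-scores take the random background probes as reference.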

[2] = system: LXRa:RXRa (NR concentration 270 nM, RXRa partner concentration 90 nM)
Outline: as §1

[3] = system: LXRa homodimer (NR concentration 270 nM)
Outline: as §1

[4] = system: LXRb:RXRa (NR concentration 270 nM, RXRa partner concentration 90 nM)
Outline: as §1

[5] = system: LXRb homodimer (NR concentration 270 nM)
Outline: as §1

[6] = system: PPARa:RXRa (NR concentration 270 nM, RXRa partner concentration 90 nM)
Outline: as §1

[7] = system: PPARg:RXRa (NR concentration 180 nM, RXRa partner concentration 90 nM)
Outline: as §1

[8] = system: PPARg:RXRa 270nM:90nM, anti-RXR (NR concentration 270 nM, RXRa partner concentration 90 nM)
Outline: as §1

[9] = system: PPARg:RXRa 30nM:10nM, anti-RXR (NR concentration 30 nM, RXRa partner concentration 10 nM)
Outline: as §1

[10] = system: PPARg:RXRa 90nM:30nM, anti-RXR (NR concentration 90 nM, RXRa partner concentration 30 nM)
Outline: as §1

| Sequence | PBM binding z-score [1] | PBM binding z-score [2] | PBM binding z-score [3] | PBM binding z-score [4] | PBM binding z-score [5] | PBM binding z-score [6] | PBM binding z-score [7] | PBM binding z-score [8] | PBM binding z-score [9] | PBM binding z-score [10] |
| --- | --- | --- | --- | --- | --- | --- | --- | --- | --- | --- |
| TCGAGTAGGTTACCAGTGGGGCATTCAGCTTTCT | -0.0125 | 1.19 | -0.24 | 0.725 | -0.623 | 1.16 | 0.278 | 1.36 | 1.05 | 1.36 |
| CGACAAAGTTCAACTAAGGTAACGTAAAGCACGC | 6.54 | 5.86 | 3.44 | 4.09 | 1.92 | 4.93 | 4.38 | 4.95 | 2.16 | 3.95 |
| ATCTCTAGGTAACCTAGTTCAGTGAATGCCGAAC | 0.745 | 1.07 | 0.16 | 1.26 | 0.421 | 2.24 | 1.69 | 1.42 | 0.221 | 0.568 |
| CCAGACAGGTGAGAAGGTAACTAAGCCTCGATTA | -0.00461 | 0.0397 | -0.256 | -0.0609 | -0.426 | 0.532 | 0.439 | 0.258 | -0.00796 | -0.013 |
| ACTATTAGTTCAGACGAGGGCAACCGATAGGTTG | 1.07 | 1.31 | 0.305 | 0.453 | 0.271 | 0.817 | 0.621 | 0.191 | -0.0108 | 0.00845 |
| CTACCAAGGTGAACAATGTCGTTGATTACTATTC | 0.559 | 0.263 | 0.0434 | 0.937 | 0.00375 | 1.37 | 0.621 | 0.75 | 0.226 | 0.326 |
| ACTAGCAGGCCAAGGGTCTCTCAAGATTAGTCCG | -1.54 | -0.539 | -0.698 | -0.703 | -1.05 | 0.948 | 2.49 | 4.52 | 2.15 | 4.55 |
| ATATGTAGGTAATCGGGTCATTCAGTTTGCGCAT | 1.83 | 1.79 | 0.62 | 2.26 | 0.648 | 4.67 | 6.27 | 5.56 | 3.33 | 4.77 |
| TGAATGAAGTTATAAGATCAGGGAACGTTGCAAA | -0.521 | -0.697 | -0.369 | -0.457 | -0.454 | -0.296 | 0.116 | -0.239 | 0.157 | -0.0808 |
| GCGACTGGGGCAAAGCAGGTAACCATAAGGTTGG | -0.15 | -0.576 | -0.622 | -0.339 | -0.997 | 0.96 | 1.1 | 1.08 | -0.433 | 0.285 |
| CGTCAAAGTTCAAGATAACGTAACAGAAAGCAGC | 6.13 | 5.32 | 2.94 | 3.5 | 1.64 | 4.45 | 4.44 | 4.96 | 2.17 | 3.75 |
| CCTCGGAGGACGGAAGGTCAGAGCTGTCCGCTTT | 1.07 | 1.43 | -0.129 | 0.901 | -1.26 | 1.57 | -0.636 | 0.361 | -0.964 | -0.314 |
| CGTCCAAGGTCAAAGATCAGTGAAGAGATGACGG | 6.99 | 5.44 | 0.528 | 4.2 | 1.25 | 5.75 | 6.08 | 6.43 | 3.08 | 5.64 |
| CCGACTGGGGCTGAAAGGTTACCATACCATCCGG | 0.294 | 0.581 | -0.00145 | 0.846 | -1.11 | 1.76 | 0.998 | 1.93 | 0.223 | 1.31 |
| TAGCCTAGGACATTGGGCCAGTATAGTACGCATC | -0.399 | -0.701 | -0.544 | -0.775 | -0.541 | -0.477 | 0.608 | -0.283 | -0.241 | -0.224 |
| CGTCCAAGGTCAAAGTCAGTGAAAGAGACTCGAA | 7.61 | 5.36 | 0.709 | 4.03 | 1.64 | 5.87 | 5.41 | 5.32 | 1.82 | 4.19 |
| GCTCGGAGGACAAGGCCAGAGCTTTGTCCGTAGA | -0.721 | -1.04 | -0.948 | -1.4 | -1.59 | -1.69 | -1.44 | -1.18 | -1.47 | -1.57 |
| CGTCCAAGGTCAAGGTCAGTGAAAGAGACTCGAA | 7.52 | 5.66 | 1.09 | 4.51 | 0.985 | 6.12 | 6.53 | 6.21 | 2.56 | 4.65 |
| CCTCACGGGTCAAGGTTATAGCACGGGTGGTACG | 5.02 | 3.42 | 0.0967 | 2.74 | -0.33 | 4.38 | 3.05 | 3.67 | 0.731 | 2.35 |
| CCTAGCAGGCCAGGGTCACTCGAGCATTTCGCTT | 2.22 | 1.62 | -0.424 | 1.78 | -0.991 | 2.98 | 0.557 | 1.6 | -0.327 | 0.652 |
| ATCGAAAGGTCGACGAGGTGAGTATTCACCGTTT | 4.22 | 3.41 | -0.275 | 2.63 | 0.0468 | 4.26 | 2.45 | 2.99 | 1.55 | 1.94 |
| CAAACTAGGTCAAGAGGTCAAAGTCCGCTTCCCG | 7.09 | 6.37 | 6.55 | 5.7 | 1.96 | 6.67 | 9.95 | 8.33 | 6.28 | 8.63 |
| CAAACTAGGTCAAGAGGGCAAAGTCCGCTTCCCG | 4.55 | 4 | 1.14 | 2.47 | 0.164 | 5.21 | 8.68 | 7.36 | 5.56 | 7.15 |
| CTTCGGAGGACAGAAGGTCAGAGCTGTCCGCTTT | 1.6 | 1.84 | -0.0247 | 0.975 | -0.772 | 1.85 | -0.0897 | 1.07 | -0.905 | 0.484 |
